# Hits are enriched below; roughly 2.9% of the tested compounds scored in any of these assays.
# PAFAH1B2 inh – PAFAH1B2 enzyme inhibitors, primary screen, biochemical, fluorescence polarization, human. AID 492953, 2010. 1.2% of 340,000 active. recombinant PAFAH1B2, FP-rhodamine activity probe. inhibition, % at 3.39 µM;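 active = inhibition above the mean of all tested compounds plus 3 SD, cut at about 24% in these data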
# Target sequence (P68402 whole entry, looked up): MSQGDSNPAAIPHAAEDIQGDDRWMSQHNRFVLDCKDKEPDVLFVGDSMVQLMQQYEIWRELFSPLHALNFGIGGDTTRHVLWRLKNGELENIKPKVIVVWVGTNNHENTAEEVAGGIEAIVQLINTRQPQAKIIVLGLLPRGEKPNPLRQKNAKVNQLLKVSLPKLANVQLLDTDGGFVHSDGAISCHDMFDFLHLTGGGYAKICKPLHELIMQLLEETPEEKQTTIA
# ZTA DNA inh – counter-screen for EBNA-1 inhibitors: inhibitors of Epstein-Barr virus ZTA. P03206. ZTA-DNA binding, fluorescence polarization. inhibition, % at 11 µM. 0.15% of 320,000 active; in the data active = inhibition above about 33%
# rCAG binder – binders of r(CAG) RNA repeats, primary screen, biochemical, fluorescence | 1.3% of 370,000 active | r(CAG) RNA repeat, TO-PRO-1 dye displacement fluorescence | inhibition, % at 3 µM;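 active = inhibition above the plate cutoff, the mean of all test compounds on that plate plus 3 SD, cut at about 35% in these data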;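 note: higher means more dye released from RNA so lower well fluorescence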
# PAFAH1B3 inh – PAFAH1B3 enzyme inhibitors, primary screen, biochemical, fluorescence polarization, human. Platelet-activating factor acetylhydrolase IB subunit alpha1 (Homo sapiens), Q15102. 0.28% of 340,000 active. AID 492972, 2010. recombinant PAFAH1B3, FP-rhodamine probe. inhibition, % at 3.39 µM;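 active = inhibition above the screen-wide average of all tested compounds plus 3 SD, cut at about 25% in these data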
# Target sequence (Q15102 whole entry, looked up): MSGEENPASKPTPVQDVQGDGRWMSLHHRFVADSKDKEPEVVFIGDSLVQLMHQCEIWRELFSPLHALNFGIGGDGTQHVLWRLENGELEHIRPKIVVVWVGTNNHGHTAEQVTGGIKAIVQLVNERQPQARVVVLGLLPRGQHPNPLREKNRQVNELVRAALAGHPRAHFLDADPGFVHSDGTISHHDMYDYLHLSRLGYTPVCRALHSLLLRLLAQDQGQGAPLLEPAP
# PAFAH2 FP inh – PAFAH2 enzyme inhibitors, primary screen, biochemical, fluorescence polarization, human; Platelet-activating factor acetylhydrolase 2, cytoplasmic (Homo sapiens), Q99487; recombinant PAFAH2, FP-rhodamine activity probe; inhibition, % at 3.39 µM; 0.99% of 340,000 active; AID 492956, 2010;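 active = inhibition above the mean over all tested compounds plus 3 SD, cut at about 30% in these data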;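 note: inhibitors block probe labeling of enzyme so polarization drops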
# EBNA-1 inhibitor – EBNA-1 DNA-binding inhibitors, primary screen, biochemical, fluorescence polarization; inhibition, % at 14.8 µM; 0.34% of 300,000 active; AID 1950, 2009; in the data active = inhibition above about 28%
# rCAG bind conf – small molecules binding CAG repeat RNA – biochemical, fluorescence, confirmation; shares compounds with rCAG binder; AID 652065, 2013; r(CAG) RNA repeat, TO-PRO-1 dye displacement fluorescence; 70% of 4,300 active; inhibition, % at 3 µM;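 active = inhibition above a per-plate cutoff, the mean inhibition of sample wells plus 3 SD, cut at about 35% in these data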;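 note: loss of TO-PRO-1 fluorescence as compound displaces dye from 1x1 AA loop RNA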
# DNA CAG counter – displacement of TO-PRO-1 from CAG DNA duplex, counter-screen for rCAG RNA repeat binder project, biochemical, fluorescence, TO-PRO-1 dye, d(CAG) DNA oligo; shares compounds with rCAG binder; d(CAG) DNA oligo TO-PRO-1 dye displacement; inhibition, % at 3 µM; 94% of 4,300 active;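 active = inhibition above its plate's cutoff, the mean test-well inhibition plus 3 SD, cut at about 4.8% in these data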;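 note: hits displace the dye from DNA and so lower well fluorescence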
# Hits are given with their value; - = inactive; . = no result shown.
SMILES,PAFAH1B2 inh,ZTA DNA inh,rCAG binder,PAFAH1B3 inh,PAFAH2 FP inh,EBNA-1 inhibitor,rCAG bind conf,DNA CAG counter
COc1ccc(OC)c(NC(=O)c2c(NC(=O)CCC(=O)O)sc3c2CCCCC3)c1,-,-,41.0,-,-,-,48.8,16.9
COc1cc(NC(=O)c2cnc(N)s2)cc(C(=O)Nc2cccc(C(F)(F)F)c2)c1,.,-,-,.,.,-,.,.
COc1ccc(Cl)cc1NC(=O)c1cccc(S(=O)(=O)Nc2c(C)n(C)n(-c3ccccc3)c2=O)c1,.,.,-,.,.,.,.,.
COc1ccc(Br)cc1/C=C(\C(=O)O)c1ccc(S(=O)(=O)N2CCCCC2)s1,-,-,69.5,-,-,.,74.2,36.6
COc1cccc(C2C(C(=O)Nc3ccccc3)=C(C)N=c3s/c(=C/c4ccc(OCC(=O)O)cc4)c(=O)n32)c1 (stereo not drawn),-,-,72.1,-,-,-,81.8,50.2
Cc1ccc(-n2nc3ccc(NC(=O)/C=C/c4ccco4)cc3n2)cc1,-,-,38,-,-,-,-,11
O=C(COC(=O)c1ccccc1NS(=O)(=O)c1cc([N+](=O)[O-])ccc1Cl)c1ccccc1,.,-,.,.,.,-,.,.
O=C(N/N=C/c1cc(Cl)c(O)c(Cl)c1)c1cc2c(ccc3ccccc32)o1,36,-,86,-,45,-,78,40
CC(=O)C1C(=O)c2c(cccc2[N+](=O)[O-])C1=Nc1ccc(S(N)(=O)=O)cc1 (stereo not drawn),-,-,37.7,34.8,39.3,-,-,13.4
CC(C)(C)c1ccc(C(=O)N/C(=C\c2ccco2)C(=O)Nc2ccccc2C(=O)O)cc1,-,-,62,-,-,-,68,29
CCCCOCCCNC(=O)C[C@H]1C[C@@]2(C(=O)OC)C(=C[C@H](C(C)C)O[C@@H]2C2CC2)N(Cc2ccc(Cl)cc2Cl)C1=O,.,.,-,.,.,.,.,.
CCOc1ccc(/C=N/NC(=O)Cc2ccccc2)cc1CN1CC2CC(C1)c1cccc(=O)n1C2 (stereo not drawn),-,-,-,-,-,.,.,.
COC(=O)[C@@H](N[C@H](/C=C/c1ccccc1)[C@@H](O)Cc1ccccc1)c1ccccc1,.,.,-,.,.,.,.,.
Clc1ccc(-c2nsc(N3CCOCC3)n2)c(Cl)c1,-,-,-,-,-,-,.,.
Cc1cc(C)c2nc(N3C(=O)C(O)=C(C(=O)c4ccco4)C3c3cccc(O)c3)sc2c1 (stereo not drawn),-,-,85,-,-,.,81,49
CCOC(=O)c1c(-c2ccc3ccccc3c2)csc1NC(=O)CCCC(=O)O,-,.,45,-,-,.,50,14
CC(C)Cc1nn2c(N)c(/C=C3\C=Nc4ccccc43)c(=O)nc2s1,-,-,38,-,-,-,62,21
Cc1cccc(-c2cccc(NC(=O)C3CCCN(C(=O)c4csc(C)n4)C3)c2)c1 (stereo not drawn),-,-,-,-,-,-,.,.
CCOc1ncccc1C(=O)OCC(=O)Nc1ccc(S(=O)(=O)N2CCCC2)cc1,-,-,-,-,-,.,.,.
O=C(N[C@H]1C[C@@H]2O[C@@H](CO)CC[C@@H]2O[C@@H]1CCc1ccc(-c2cccnc2)cc1)c1cccc(F)c1,.,.,-,.,.,.,.,.
O=C(Nc1sc2c(c1C(=O)O)CCC2)c1cccc(Cl)c1,-,-,74.2,-,-,-,53.2,15.5
Cc1cc(C)c2nc(NNC(=O)c3cc(-c4cccs4)nc4ccccc34)sc2c1,-,-,37.4,-,-,-,42.4,18.4
O=C(NN=C1CCN(Cc2ccccc2)CC1)c1cc2ccccc2cc1O,-,-,51.7,-,-,-,56.9,29.9
O=C(N/N=C\c1ccccc1OCc1ccccc1)c1ccco1,-,-,-,-,-,-,.,.
O=C(N[C@H](Cc1ccccc1)C(=O)NC1CCCCC1)[C@H]1O[C@@H](n2ccc(=O)[nH]c2=O)[C@H](O)[C@@H]1O,.,.,-,.,.,.,.,.
COC(=O)C12C=C3CC(C4CC4)=C3C(=O)N1Cc1[nH]c3ccccc3c1C2 (stereo not drawn),.,.,-,.,.,.,.,.

# Assay outcomes: PubChem, The Scripps Research Institute Molecular Screening Center
